This is one part of the list. Inconclusive results are not listed. Values without a mark were called inactive. Activity calls are given as the source filed them. Calls come from the whole dose curve; as a rule, active = well fitted inhibition curve with a large enough effect; inconclusive = small, poorly fitted or top-dose-only effect; inactive = no such curve, though single readings can be large or run the other way.
Experiment: qHTS of pediatric cancer cell lines to identify multiple opportunities for drug repurposing: Orthogonal 3D viability screen for Daoy cells
Conditions: Daoy 3D spheroid viability, PI/Hoechst imaging, 72 h; series mostly up to 30.7 µM; activity change, negative = viability loss: at the top concentration
Description: Drug repurposing or repositioning has been offered as a strategy for drug development in oncology programs. This approach has special potential for childhood cancers and other rare or orphan diseases, where the expected return on new drug development has been a disincentive to pharmaceuticals. […] In this project we exploit the poly-pharmacology of drugs to discover new indications via phenotypic screening of a panel of 19 well-characterized cell lines derived from solid tumors seen in children and adolescents. The goal is to identify approved drugs with previously unrecognized anticancer properties that has the potential to reveal new mechanisms and biological processes involved in carcinogenesis or drug resistance. We employed a titration-based paradigm (quantitative high-throughput screening or qHTS), where all compounds were tested at multiple concentrations for their effect on cell viability. Concentration-response curves (CRCs) were derived directly from the primary screen, and both potency and efficacy values were used to identify compounds with robust bioactivity profiles. […] These two assays will be use to validate active compounds and assess the correlation of compound's potency in 2D vs 3D cultures on selected cell lines. Assay Submitter: Nathalia J. Martinez, National Center for Advancing Translational Sciences, National Institutes of Health, Rockville, MD, USA; email: natalia.martinez@nih.gov Shen, M et al. Quantitative high-throughput phenotypic screening of pediatric cancer cell lines identifies multiple opportunities for drug repurposing. Oncotarget 2017 Dec 19;9(4):4758-4772. PMID 29435139.
The cells were obtained from University of North Carolina (UNC), Pediatric Preclinical Testing Program (PPT), and Coriell Institute (CI). qHTS viability in 3D culture: Cells were assayed in phenol red-free growth media at a density of 1,000 cells/well, with the exception of Daoy, and SH-N-SH which were assayed at 1,500 cells/ well. Thirty muL of cells were dispensed into 384-well, ULA, round bottom plates (Corning) using a Multidrop dispenser. […] Spheroid viability was first determined by high-content imaging using Hoechst 33342 and Propidium Iodide (PI, ThermoFisher Scientific), followed by addition of CellTiter-Glo 3D (Promega). […] Plates were incubated for 30 min at RT on a VWR microplate shaker (300 rpm) and analyzed for luminescence intensity using a ViewLux High-throughput CCD imager equipped with clear filters. […] The data were exported to Excel, and the average fluorescent intensities were used to calculate the ratio of PI over Hoechst, which was used to quantify viability. […]

SMILES | activity change, negative = viability loss [%] | Potency
C=C1C(=CC=C2CCC[C@]3(C)[C@@H]([C@H](C)C=C[C@H](C)C(C)C)CC[C@@H]23)C[C@@H](O)C[C@@H]1O | 54.7 | 
CC1(C)O[C@@H]2C[C@@H]3[C@H]4C[C@@H](F)C5=CC(=O)C=C[C@]5(C)[C@@]4(F)[C@@H](O)C[C@]3(C)[C@]2(C(=O)CO)O1 |  | 3620 nM (active)
CC[C@H]1CN2CCc3cc(OC)c(OC)cc3[C@@H]2C[C@@H]1C[C@H]1NCCc2cc(OC)c(OC)cc21 |  | 406 nM (active)
CC(NCc1ccc2c(c1)nc(NC(=O)c1ccc(-c3cn[nH]c3)s1)n2CC(C)(C)O)C(C)(C)C (centres undefined) |  | 511 nM (active)
